# High-throughput results deposited in PubChem BioAssay by several laboratories.
# NF-kB expr up: raises NF-kB expression in human neuronal cells; fold change at 12.5 µM; AID 1239; 190,000 tested, 1.6% active; NF-kB reporter expression; active compounds read high; in the data active means fold change above about 3.3
# ssDAF12 agonist: activates DAF-12 receptor from parasite S. stercoralis. HEK293 ssDAF-12/GRIP1 lit1-tk-luc reporter, luminescence; % of 3 µM dafachronic acid response. activation, % at 6.8 µM. 370,000 tested, 1% active;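 active means activation above the mean over all tested compounds plus 3 SD, cut at about 0.9% in these data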;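 further: 0% = DMSO-only wells and 100% = 3 µM delta7-dafachronic acid wells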
# APP 5'UTR act: activates APP 5'UTR luciferase reporter; SH-SY5Y APP 5'UTR luciferase reporter, luminescence; zero percent = DMSO vehicle wells; activation, % at 2 µM; 190,000 tested, 1% active;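 active means activation above a set limit, based on mean plus 3 SD of controls, cut at about 140% in these data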
# hcDAF-12 act: activators of H. contortus DAF-12 nuclear receptor; HEK293 hcDAF-12 lit1-tk-luc reporter, luminescence; 0% DMSO, 100% Δ7-dafachronic acid; activation, % at 6.8 µM; 370,000 tested, 1.4% active; AID 652067;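 active means activation above the mean of all tested compounds plus 3 SD, cut at about 5.5% in these data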;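 further: 100% = response to 3 µM Δ7-dafachronic acid high control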
# hgDAF-12 ag: agonists of H. glycines DAF-12 nuclear receptor | HEK293 GAL4-hgDAF12 UAS-luciferase reporter, agonist luminescence; normalized to butyrate control | activation, % at 6.8 µM | 370,000 tested, 1.8% active | AID 687014;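 active means activation above a cutoff set at the mean of all screened compounds plus 3 SD, cut at about 10% in these data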;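 further: 0% = DMSO wells and 100% = sodium butyrate wells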
# LXRb hcDAF ctr: LXR-beta agonism as hcDAF-12 counter-screen; shares compounds with hcDAF-12 act; HEK293 Gal4-LXR tk-luc reporter, luminescence, 24 h; normalized: DMSO 0%, positive control 100%; activation, % at 6.8 µM; 3,400 tested, under 10 active; AID 743027;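 active means mean percent activation of the reporter above a cutoff set as the average over tested compounds plus their standard deviation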
# Target sequence (P55055 whole entry, looked up, the tested form may be a part): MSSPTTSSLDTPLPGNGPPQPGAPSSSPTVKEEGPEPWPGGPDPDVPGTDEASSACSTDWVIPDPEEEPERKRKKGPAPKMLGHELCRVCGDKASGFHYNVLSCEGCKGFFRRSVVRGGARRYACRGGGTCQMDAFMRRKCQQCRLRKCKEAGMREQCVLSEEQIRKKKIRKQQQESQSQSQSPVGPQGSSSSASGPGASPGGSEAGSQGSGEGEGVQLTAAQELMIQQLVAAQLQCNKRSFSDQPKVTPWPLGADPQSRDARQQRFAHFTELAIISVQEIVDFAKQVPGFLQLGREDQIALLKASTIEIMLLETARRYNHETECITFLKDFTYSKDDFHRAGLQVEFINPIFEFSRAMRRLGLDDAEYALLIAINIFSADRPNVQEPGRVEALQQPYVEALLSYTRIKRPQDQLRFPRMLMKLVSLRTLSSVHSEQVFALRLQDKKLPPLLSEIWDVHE
# hcDAF12 conf: confirmation of H. contortus DAF-12 agonists; shares compounds with hcDAF-12 act; HEK293 hcDAF-12 lit1-tk-luc reporter, luminescence; % of Δ7-dafachronic acid response; activation, % at 6.8 µM; 3,400 tested, 61% active; AID 743032;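 active means mean activation across triplicate tests above the threshold derived from the earlier primary screen, cut at about 5.5% in these data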;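 further: 0% = DMSO only wells and 100% = 3 µM Δ7-dafachronic acid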
# * = called active by the depositor; . = no result given. In the library only some 3.4% were active in any assay of this set; here they are far more common.
SMILES,NF-kB expr up,ssDAF12 agonist,APP 5'UTR act,hcDAF-12 act,hgDAF-12 ag,LXRb hcDAF ctr,hcDAF12 conf
CN(C)C(=S)N=Nc1[nH]c2ccccc2c1O,0.26,1.4*,-12,7.3*,13*,0,3
CCOC(=O)c1ccc(NC(=O)c2ccccc2[N+](=O)[O-])cc1,1.6,-1,15,-2,9,.,.
COc1ccc(Oc2c(Cl)cnn(-c3cc(C)cc(C)c3)c2=O)cc1,.,-1,.,-2,-2,.,.
Cc1ccc(C(=O)NC(=S)Nc2cc(-c3nc4ccccc4s3)ccc2C)cc1,4*,1.4*,120,7.2*,12*,1,6.0*
Cc1ccccc1-c1nnc(-c2cccs2)o1,2.1,1.3*,73,7.7*,9,1,8.6*
CCOc1ccc(-c2csc(N3CCC(C(N)=O)CC3)n2)cc1,.,-2,.,4,4,.,.
C[C@H](O)[C@@H]1CN2CCc3c([nH]c4cccc(-c5ccccc5)c34)[C@@H]2C[C@@H]1N(C)CC1CCCCC1,.,-2,.,2,-1,.,.
c1ccc2c(c1)oc1c(Nc3ccc4c(c3)OCCO4)ncnc12,5*,1,164*,9.1*,12*,1,6.4*
CCC(=O)N[C@@H]1C[C@@H]2O[C@@H](CO)CC[C@@H]2O[C@@H]1CCc1ccc(-c2cccc(OC)c2)cc1,.,-2,.,-1,-4,.,.
Nc1c(C(=O)N2CCOCC2)cnn1Cc1ccccc1,.,-1,.,1,-1,.,.
COc1ccc(C(=O)OCCCN(C)C2CN(Cc3cn(Cc4cccc(F)c4)nn3)S(=O)(=O)C2)cc1OC (centres undefined),.,-1,.,-2,4,.,.
CCCCn1cnc2c(sc3nc4c(cc32)CSC(C)(C)C4)c1=O,3.3,0,166*,7.0*,13*,1,5.6*
CCCCCN1C(=O)/C(=C/c2c(N3CCc4ccccc4C3)nc3ccccn3c2=O)SC1=S,.,0,.,6.8*,6,0,5
O=C(CSc1nnc(-c2ccccc2)n1-c1ccccc1)Nc1ccccc1-c1ccccc1,.,-2,.,-3,-3,.,.
Cc1ccc(-c2nc3c4ccccc4ccn3c2CC2CCCCC2)cc1,.,2.5*,.,7.5*,11*,0,6.2*
O=c1c(=Nc2ccccc2O)c(=O)c2ccccc12,3.1,-1,19,8.3*,0,1,5
CCOc1ccc(-c2cc(C(=O)N3CCN(C)CC3)c3ccccc3n2)cc1,2,1,37,2,5,.,.
COc1ccccc1C(=O)NNC(=O)C(=O)Nc1ccc(C)cc1,.,1,.,4,3,.,.
COc1ccc(Cl)cc1S(=O)(=O)N1CCN=C1C,0.91,1.6*,.,12*,-1,0,2
CCc1cc(-c2ccc3c(c2)COc2c4ccccc4nn2-3)on1,.,0,.,7.0*,8,2,9.3*
O=C(COc1ccccc1)N/N=C/c1ccc2c(c1)OCO2,1.2,-1,-7,0,-1,.,.
Oc1[nH]c2ccccc2c1/C=N/N1CCCCC1,0.86,0,-3,14*,3,0,4
O=C(CCN1CCCCC1)c1ccccc1,1,-2,15,4,2,.,.
Cc1cc(=O)oc2cc(NC(=O)c3ccccc3OC(F)F)ccc12,.,1.6*,.,7.3*,10,0,9.6*
COc1ccccc1Nc1nc(-c2cccs2)cs1,5.7*,1.6*,28,8.2*,10,2,16*
SMILES,NF-kB expr up,ssDAF12 agonist,APP 5'UTR act,hcDAF-12 act,hgDAF-12 ag,LXRb hcDAF ctr,hcDAF12 conf
CNC(=O)COC(=O)/C=C/c1c(C)nn(-c2ccccc2)c1C,1,0,-11,8.4*,1,0,1
Cc1cccn2cc(-c3ccc(F)cc3)nc12,5.8*,1.8*,128,12*,11*,2,9.7*
COC(=O)[C@]12C[C@H](CC(=O)NCCc3ccccc3OC)C(=O)N(CCc3ccc(OC)c(OC)c3)C1=C[C@H](C(C)C)O[C@@H]2C1CC1,.,-1,.,-2,-2,.,.
c1ccc2c(C3=NNC(=NC4CCCCC4)SC3)c[nH]c2c1,1.4,1.5*,15,9.3*,3,0,5
Cc1ccc(-n2c(C)nc3oc4ccccc4c(=O)c3c2=O)cc1,3,1.8*,89,12*,10,0,9.2*
Cc1ccccc1CNC(=S)OC1CCC12CCC(c1ccccc1)CC2 (centres undefined),.,-1,.,1,-2,.,.
O=C(Nc1ccc(N2CCCC2)cc1)c1cccc(F)c1,2.6,0,230*,8.8*,11*,1,5.7*
Cc1cccc(Cn2cc(CN3CC(N4CCN(CCOC(=O)c5cc6ccccc6o5)CC4)CS3(=O)=O)nn2)c1 (centres undefined),.,0,.,1,-1,.,.
S=C(Nc1ccc(Br)cc1)N1CCCC1,1.4,-2,.,7.4*,1,0,2
O=C(Nc1nnc(-c2ccccc2)s1)c1ccc(F)cc1,1.5,-1,82,6.7*,3,0,2
COc1ccc(C[N+]2=C(N)N[C@@]3(C=C(C)Cn4c(=O)n(-c5ccccc5)c(=O)n43)C2)c(OC)c1,.,-1,.,-1,-2,.,.
Cc1cc(O)ccc1NC(=O)c1ccccc1,0.98,-2,25,-2,-1,.,.
CCC1CCC(N2CCN(c3cccc(OC)c3)CC2)CC1 (centres undefined),.,0,.,8.1*,10,0,1
COC(=O)[C@H](C(C)C)N1Cc2nnn(Cc3ccc(C)cc3)c2-c2cc(F)ccc2S1(=O)=O,.,-1,.,0,-3,.,.
O=c1[nH]c(Nc2ccccc2)cc2cc(Br)ccc12,.,-1,.,0,1,.,.
c1ccc2c(c1)COc1c3cc4c(cc3nn1-2)OCO4,.,1.2*,.,11*,29*,1,13*
O=C(Nc1ccc(Cl)cc1)N1CCc2ccccc2C1,2.9,0,44,4,9,.,.
COc1ccc(Cl)cc1C(=O)Nc1ccc2c(c1)OCO2,1.2,1.5*,39,7.3*,8,1,10*
CCOC(=O)C1(C)CCCN1C(=O)c1ccccc1F (centres undefined),.,-1,.,7.1*,2,0,0
Cc1nc2ccc(S(=O)(=O)NCC(=O)N(C)Cc3ccc(F)cc3)cc2s1,.,-2,.,-3,-2,.,.
CN1C2=N[C@@H](c3cccc(C(F)(F)F)c3)CC(=O)N2/C(=C\c2ccccc2)[C@H]1c1ccccc1,.,-1,.,-1,2,.,.
O=C(Nc1ncc([N+](=O)[O-])s1)c1cccs1,.,0,.,4,9,.,.
COc1ccc(C(=O)OCCCN(C)C2CN(Cc3cn(Cc4ccccc4F)nn3)S(=O)(=O)C2)cc1OC (centres undefined),.,-2,.,-3,5,.,.
